# DUSP3 inh: VHR1 phosphatase inhibitors, primary screen, biochemical, absorbance, uHTS; Dual specificity protein phosphatase 3 (Homo sapiens), P51452; recombinant VHR phosphatase, pNPP absorbance; inhibition, % at 13.3 µM; hit rate 0.52% among 290,000; AID 1654, 2009; in the data active means inhibition above about 50%
# Target sequence (P51452 whole entry, looked up): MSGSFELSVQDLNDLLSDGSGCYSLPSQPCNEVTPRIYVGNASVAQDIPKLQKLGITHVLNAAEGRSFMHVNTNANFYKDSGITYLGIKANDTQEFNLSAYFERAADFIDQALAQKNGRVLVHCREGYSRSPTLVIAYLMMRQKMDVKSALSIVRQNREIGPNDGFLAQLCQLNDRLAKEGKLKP
# 3CLpro inhibitor: SARS-CoV 3CLpro protease inhibitors, primary screen, biochemical, quenched FRET. recombinant SARS-CoV 3CLpro, quenched FRET peptide cleavage. inhibition, % at 6 µM. hit rate 0.14% among 290,000; in the data active means inhibition above about 12%
# CCHF vOTU inh-1: CCHFV vOTU protease inhibitors, primary screen, biochemical, Pep-AMC substrate, fluorescence. Crimean-Congo hemorrhagic fever virus L polyprotein viral ovarian tumor (vOTU) protease …. inhibition, % at 11.5 µM. hit rate 0.55% among 370,000. AID 651958, 2012; further: 0% = vehicle wells with enzyme and 100% = no enzyme wells
# PriA SSB inh: inhibitors of Klebsiella pneumoniae PriA binding to SSB C-terminal tail, primary screen, biochemical, AlphaScreen | PriA–SSB C-terminal tail interaction (Klebsiella pneumoniae) | AlphaScreen SSBct-PriA binding, biotinylated peptide | inhibition, % at 33 µM | hit rate 0.6% among 430,000 | AID 1272365, 2023; in the data active means inhibition mostly above about 37%, no sharp cut-off; inactive means mostly below about 20%;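 further: plate controls were negative control peptide for no effect and reference peptide for full effect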
# Mtb hypoxia rep: PubChem AID 1159583. M. tuberculosis hypoxia-regulated fluorescent reporter, fluorescence. fluorescence inhibition, % (test concentration not listed). hit rate 0.1% among 300,000; in the data active means fluorescence inhibition mostly above about 23%, no sharp cut-off; inactive means mostly below about 17%
# CCHF vOTU inh-2: CCHFV vOTU protease inhibitors, confirmation, biochemical, Pep-AMC substrate, fluorescence; Recombinant CCHFV vOTU; hit rate 17% among 1,900; inhibition, % at 11.5 µM; AID 686976, 2013; shares compounds with CCHF vOTU inh-1
# Numbers without * were called inactive; i = inactive; . = no result given. Compounds with a hit are over-represented: about 1.3% of the library has one in this group of screens. Unless noted, no stated cut-off is given here; in the data, active means inhibition above about 30%; inactive means the rest.
SMILES,DUSP3 inh,3CLpro inhibitor,CCHF vOTU inh-1,PriA SSB inh,Mtb hypoxia rep,CCHF vOTU inh-2
CCCCCCN1C[C@H](n2cc(COC(=O)c3ccccc3)nn2)[C@@H](O)C[C@@H]1c1ccc(C)cc1,.,.,36.7*,.,.,7.9
CN(C)S(=O)(=O)c1cccc(NC(=S)Nc2cccc3cnccc23)c1,13.1,1.2,39.8*,2.2,-0.3,89.0*
O=C(Cc1csc(NC(=O)c2ccc[nH]c2=O)n1)NC1CC1,.,.,.,-1.0,.,.
O=C(O)c1cccc(Cn2c(Cl)c(/C=N/NC(=O)c3ccc(O)cc3)sc2=O)c1,20.5,-6.2,31.1*,i,.,-3.6
Cc1cccc(Nc2nc(N)c([N+](=O)[O-])c(NCCO)n2)c1,-2.8,-4.7,5.6,0.0,.,.
COc1ccc(NC(=S)Nc2ccc3nsnc3c2)cc1,13.3,8.3,117.8*,17.4,9.4,99.6*
CC12CCC(C(=NO)C1=NO)C2(C)C (stereo not given),.,.,5.9,1.9,19.3,.
COc1cc(N)c2ncccc2c1Cl,.,.,97.0*,-0.2,7.1,-6.3
COCCN1CSC(=S)N(Cc2ccco2)C1,24.9,-2.1,-1.9,-11.0,9.0,.
COCCN1C=C2C(=O)C(C)(OC(=O)C3CCCC3)C(=O)C(c3ccccc3)=C2C=C1CCCC(=O)OC (stereo not given),22.5,.,33.6*,0.4,7.5,38.9*
CC[n+]1c(/C=C/C=C/N(C(C)=O)c2ccccc2)sc2ccccc21,46.7,5.4,5.3,2.2,.,.
CC(O)(c1ccc(F)c(F)c1)c1nc(/C=C/c2ccc(C(F)(F)F)cc2)cs1 (stereo not given),.,.,32.5*,.,.,-5.6
S=C(Nc1ccc(Cl)cc1)Nc1cccc2cnccc12,0.1,2.7,57.7*,4.5,1.4,88.5*
C=CC[C@@H](CC(=O)N(CCO)Cc1ccccc1)C(=O)N[C@@H](COC(=O)[C@@H](CC=C)CC(=O)OC(C)(C)C)Cc1c[nH]c2ccccc12,.,.,39.9*,4.9,.,11.6
COCCOCC1CCN(C(=O)c2cc(-c3cccc(OC)c3)n[nH]2)CC1,.,.,.,-6.0,.,.
O=S(=O)(c1ccc2nc(-c3ccco3)c(-c3ccco3)nc2c1)N1CCOCC1,3.0,3.0,73.0*,-6.1,6.2,39.6*
CCCCCCN1C[C@H](n2cc(C3CC3)nn2)[C@@H](O)C[C@@H]1c1ccc(C)cc1,.,.,38.4*,.,.,16.3
CC[n+]1c(-c2ccccc2)c2cc(N)ccc2c2ccc(N)cc21,.,.,91.0*,65.4,.,89.8*
CC1Cc2ccccc2N1C(=O)c1ccc(N2CCCCC2)c([N+](=O)[O-])c1 (stereo not given),-8.2,-2.6,5.8,30.8,7.7,.
COc1ccc(S(=O)(=O)Nc2cc(SCC(=O)O)c(O)c3ccccc23)cc1,5.9,9.8,102.1*,-29.9,15.0,38.9*
N#C/C(=C\c1cccc(O)c1)C(=O)N1CCCCC1,31.2,1.7,-15.8,0.5,0.7,.
CC(=O)N1CC(C(=O)NC2CCCC2)C1,.,.,.,-9.0,.,.
Cc1ccc2cc3cc(C(=O)N[C@@H](C)c4ccc5c(c4)OCCO5)sc3nc2c1,.,.,.,-20.0,.,.
Cc1nc(-c2cccnc2)sc1-c1ccc(SCC(=O)Nc2ccccc2C(F)(F)F)nn1,.,.,.,-18.0,.,.
Nc1c2c(=O)[nH]c(O)cc2nn1-c1ccccc1,.,.,62.8*,-12.4,20.4,-11.1
SMILES,DUSP3 inh,3CLpro inhibitor,CCHF vOTU inh-1,PriA SSB inh,Mtb hypoxia rep,CCHF vOTU inh-2
CCc1cc2c(=O)[nH]c(CCl)nc2s1,.,.,.,-9.0,.,.
O=S(=O)(Cc1ccc(C(F)(F)F)cc1)N(Cc1ccsc1)Cc1ccco1,.,.,.,-31.0,.,.
O=C(CSc1cccc2cccnc12)c1ccc(-c2ccccc2)cc1,.,.,.,32.6,.,.
CCC(=O)Nc1ccc2scnc2c1,.,.,.,4.0,.,.
COc1ccc(C2CCCCN(C(=O)CN3CCOC3=O)C2)cc1 (stereo not given),.,.,.,7.0,.,.
CCCCOCCCNC(=O)C[C@H]1C[C@@]2(C(=O)OC)C(=C[C@H](C(C)C)O[C@@H]2C2CC2)N(CCC2=CCCCC2)C1=O,.,.,39.4*,.,.,6.3
Cc1ccc(S(=O)(=O)/N=C2/NC(=O)/C(=C/c3ccc(Br)o3)S2)cc1,-16.1,3.6,36.2*,.,4.9,10.7
COCCNC(=S)Nc1ccc2nsnc2c1,-0.1,-4.7,99.6*,-9.3,.,-15.5
COc1ccc(-c2ccc(SCC(=O)NCCc3cccs3)nn2)cc1OC,.,.,.,1.0,.,.
CCn1c(C)cc(O)c(C(c2ccc(OC)c(OC)c2)N2CCN(C)CC2)c1=O (stereo not given),.,.,.,-4.0,.,.
Cc1nn(C)c(C)c1S(=O)(=O)NCc1cccc(Oc2ccccn2)c1,.,.,.,-12.0,.,.
Cc1[nH]n(-c2ccccc2)c(=O)c1C(c1cccc([N+](=O)[O-])c1O)c1c(C)[nH]n(-c2ccccc2)c1=O,1.5,-0.8,32.6*,27.3,12.9,-16.8
CC1=C(C(=O)Nc2ccc([N+](=O)[O-])cc2)C(c2cccc(C(F)(F)F)c2)NC(=S)N1c1ccccc1 (stereo not given),22.8,-2.4,30.8*,-15.0,5.0,-16.3
CN1CCN(C(=O)C2CCC(CNS(=O)(=O)c3cccc4cccnc34)CC2)CC1 (stereo not given),10.7,1.7,-11.8,9.9,.,.
COC(=O)c1ccc(CN2CCC(COCc3ccc(Cl)cc3)CC2)cc1,.,.,.,-28.0,.,.
Cc1cc2ncc(NC(=O)c3ccc4c(c3)OCO4)cn2n1,.,.,.,-7.0,.,.
Cc1ccc(C)c2sc(NC(=O)CN3C(=O)CCC3=O)nc12,-1.3,4.8,-2.6,1.0,-1.2,.
COc1ccccc1C(CNC(=O)CCc1ccc(C(F)(F)F)cc1)OC (stereo not given),.,.,.,2.0,.,.
CN1CCN(c2ccc([N+](=O)[O-])c3cccnc23)CC1,24.2,-2.6,-5.6,26.3,2.1,.
O=C(O)CN1C(=O)/C(=C\c2cc(Br)ccc2OCc2ccc([N+](=O)[O-])cc2)SC1=S,11.3,3.9,32.3*,19.3,-4.1,19.4
CCN1C(=O)[C@@H]2[C@H](C1=O)[C@@H]1C(=O)Nc3ccccc3C(=O)N1[C@@H]2c1ccc(OC)cc1,.,.,33.7*,1.1,.,-31.1
COc1ccc(-n2c(C)cc(/C=N/Nc3nnc(C)n3N)c2C)cc1,26.2,-4.4,91.1*,.,.,-8.0
Cc1cccc(NC2=C(NCCO)C(=O)c3ccccc3C2=O)c1,-1.8,2.9,53.8*,73.9,9.2,15.7
CC1=NN(c2ccc(C)cc2C)C(=O)C1C(c1ccccc1O)C1C(=O)N(c2ccc(C)cc2C)N=C1C (stereo not given),2.9,-1.4,43.7*,12.9,4.5,-23.9
CCC(C)C(NC(=O)CCCNC(=O)CCC(=O)OC1O[C@H]2OC3(C)CC[C@H]4[C@H](C)CCC(C1C)C24OO3)C(=O)O (stereo not given in full),-28.6,2.5,0.8,.,.,.

# Bioassay records: PubChem BioAssay, several laboratories
